Screening results as filed in PubChem.
Pf apPOL inh – Pf-apPOL DNA polymerase inhibition. Recombinant Pf-apPOL, molecular beacon fluorescence, 1.5 h. inhibition, % at 10 µM. 210,000 compounds, 0.25% hits
mHTT-CaM PPI inh – inhibitors of human mutant huntingtin-calmodulin interaction; P42858; AlphaScreen His-mHTT/GST-CaM binding, luminescence; AID 1671202; inhibition, % at 15 µM; 190,000 compounds, 3.6% hits;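 note: 0% = both proteins with DMSO and 100% = one protein alone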
* marks the source's active call; other numbers are inactive results. Only some compounds are listed: those with a hit (about 3.6% of all), similar ones and a draw of the others. Cut-off read from the data, not from the text of the source: active = inhibition above about 50%; inactive = the rest.

Results for COc1ccc(OC)c(NC(=O)c2ccc(OC)c([N+](=O)[O-])c2)c1 ?
Pf apPOL inh: 0.1; mHTT-CaM PPI inh: -5.8

What do the screens show for `CC(=O)n1ccc2ccc(C(=O)CSc3nnc(-c4cccnc4)n3C)cc21`?
Pf apPOL inh: -2.3; mHTT-CaM PPI inh: -2.0

Results for COC(=O)Nc1cc(Cl)ccc1OC ?
Pf apPOL inh: -1.0; mHTT-CaM PPI inh: -9.1

How did CCOC(=O)C1CCN(Cc2cc(=O)oc3cc4c(cc23)OCO4)CC1 do in these assays?
Pf apPOL inh: -14.1; mHTT-CaM PPI inh: -4.1

What do the screens show for `Cc1cccc(C(=O)Nc2c(C)nc3sccn3c2=O)c1`?
Pf apPOL inh: 4.5; mHTT-CaM PPI inh: -3.7

How did O=C(NC(Nc1cccc([N+](=O)[O-])c1)C(Cl)(Cl)Cl)c1ccccc1[N+](=O)[O-] (stereo not given) do in these assays?
Pf apPOL inh: -3.3; mHTT-CaM PPI inh: 14.0

What do the screens show for `Cc1cc(Cl)ccc1NC(=O)CSc1cccc2cccnc12`?
Pf apPOL inh: -5.7; mHTT-CaM PPI inh: 18.2

Results for Cc1noc(C2CCCCN2C(=O)c2cc(-c3ccccc3)n[nH]2)n1 (stereo not given) ?
Pf apPOL inh: -3.9; mHTT-CaM PPI inh: -3.9

How did Cc1[nH]n(-c2ccccc2)c(=O)c1C=Nc1c(C)n(C)n(-c2ccccc2)c1=O do in these assays?
Pf apPOL inh: -0.8; mHTT-CaM PPI inh: 4.0

What do the screens show for `O=C1Nc2ccc(Br)cc2/C1=C/c1ccco1`?
Pf apPOL inh: -5.0; mHTT-CaM PPI inh: 72.0*

Results for CC(C)(C)c1ccc(O)c(C(C)(C)C)c1O ?
Pf apPOL inh: -6.9; mHTT-CaM PPI inh: 98.4*

Results for COc1ccc2c(c1)CC/C(=C\c1cccn1C)C2=O ?
Pf apPOL inh: -6.9; mHTT-CaM PPI inh: 39.0

How did CC(=O)NC1CCN(Cc2ccccc2Br)CC1CO (stereo not given) do in these assays?
Pf apPOL inh: -14.2; mHTT-CaM PPI inh: -4.7

Results for Cc1ccc(C2CC(c3ccc(F)c(Br)c3)n3nnnc3N2)cc1 (stereo not given) ?
Pf apPOL inh: -5.8; mHTT-CaM PPI inh: 61.0*

What do the screens show for `COc1ccc(C2N(c3ccc(Cl)cc3)C(=O)C3CCCN32)cc1` (stereo not given)?
Pf apPOL inh: -2.6; mHTT-CaM PPI inh: -5.9

Results for N#Cc1cccc(C(=O)Cc2cccc(Oc3ccccc3)c2)c1 ?
Pf apPOL inh: 55.7*

How did CCN1CCN(C2CCN(C(=O)c3cc(C)cc(C)c3)CC2)C1=O do in these assays?
Pf apPOL inh: -1.8; mHTT-CaM PPI inh: 95.5*

Results for Cc1ccc(N=Cc2c(C)c(Cl)c(C)c([N+](=O)[O-])c2O)c(O)c1 ?
Pf apPOL inh: 2.0; mHTT-CaM PPI inh: 8.0

What do the screens show for `c1ccc(C2Oc3ccccc3C3CC(c4cccs4)=NN32)cc1` (stereo not given)?
Pf apPOL inh: 5.3; mHTT-CaM PPI inh: 35.0

How did CCCn1ncc(N2CCC(C(=O)NCc3cnccn3)CC2)cc1=O do in these assays?
Pf apPOL inh: -3.5; mHTT-CaM PPI inh: -0.7

Results for Cc1cccc(C2CC(c3ccc(Br)cc3)Nc3nc(N)nn32)c1 (stereo not given) ?
Pf apPOL inh: 0.5; mHTT-CaM PPI inh: 54.9*

Results for O=C(Nc1ccc(O)cc1)C1CC=CCC1 (stereo not given) ?
Pf apPOL inh: 0.0; mHTT-CaM PPI inh: 69.7*

Results for COc1cccc(CC(=O)N2CCc3nc(-c4ccccc4)ncc3C2)c1 ?
Pf apPOL inh: 0.7; mHTT-CaM PPI inh: 10.6

What do the screens show for `COc1cc(C2C(C#N)=C(N)Oc3n[nH]c(-c4ccc(Cl)s4)c32)ccc1O` (stereo not given)?
Pf apPOL inh: -2.0; mHTT-CaM PPI inh: 60.0*

What do the screens show for `O=C(O)C1NC(c2cc(Cl)ccc2O)C2C(=O)N(c3ccccc3)C(=O)C12` (stereo not given)?
Pf apPOL inh: -1.6; mHTT-CaM PPI inh: -3.0

What do the screens show for `CC(=O)N1CCc2ccccc2C1C(=O)NCc1cccc(C(F)(F)F)c1` (stereo not given)?
Pf apPOL inh: -2.0; mHTT-CaM PPI inh: 10.2

What do the screens show for `O=[N+]([O-])c1cc([N+](=O)[O-])c2cccnc2c1Nc1ccc(O)cc1`?
Pf apPOL inh: -0.2; mHTT-CaM PPI inh: 75.0*

Results for Cc1c(CCCN)c2ccccc2n1-c1ccccc1 ?
Pf apPOL inh: -6.1; mHTT-CaM PPI inh: 50.1*

What do the screens show for `CCOc1cc2c(c([N+](=O)[O-])c1)NC(c1cccc([N+](=O)[O-])c1)C1CC=CC21` (stereo not given)?
Pf apPOL inh: 2.6; mHTT-CaM PPI inh: 41.0

Results for CCCCOc1ccc(C(=O)Oc2cc(C)[nH]c(=O)c2[N+](=O)[O-])cc1 ?
Pf apPOL inh: -5.7; mHTT-CaM PPI inh: 10.0

How did Cc1nccn1-c1cc(NCCNC(=O)Nc2ccc(F)c(Cl)c2)ncn1 do in these assays?
Pf apPOL inh: -4.0; mHTT-CaM PPI inh: -15.7

What do the screens show for `O=C(CCC(=O)N1CC2CCCN2c2ccccc21)NCCc1ccccc1Cl` (stereo not given)?
Pf apPOL inh: -3.1; mHTT-CaM PPI inh: 53.5*

What do the screens show for `COCCCNC(=O)C1CCN(c2nc3ccc(-c4ccsc4)nc3s2)CC1`?
Pf apPOL inh: -2.2; mHTT-CaM PPI inh: 7.6

How did C#CCOCC1CCCN(C(=O)c2ccco2)C1 (stereo not given) do in these assays?
Pf apPOL inh: 7.3; mHTT-CaM PPI inh: 2.5

Results for CN(C)c1cccc(C(=O)NC2CCN(c3ccccc3)C2=O)c1 (stereo not given) ?
Pf apPOL inh: 0.2; mHTT-CaM PPI inh: 0.5

What do the screens show for `Nc1nc2n(n1)C(c1ccccc1)CC(c1ccccc1Cl)N2` (stereo not given)?
Pf apPOL inh: -5.2; mHTT-CaM PPI inh: 8.2

Results for CN1c2cc(Cl)ccc2C(=O)NC12CCN(C(=O)NC1CCCCC1)CC2 ?
Pf apPOL inh: -1.0; mHTT-CaM PPI inh: -6.7

Results for CC(=O)c1cccc(NC(=O)CN(C)S(=O)(=O)c2ccc(C)cc2)c1 ?
Pf apPOL inh: -0.7; mHTT-CaM PPI inh: -0.4

How did O=C(C[n+]1ccc2ccccc2c1)c1cc2ccccc2oc1=O do in these assays?
Pf apPOL inh: 1.1; mHTT-CaM PPI inh: 84.6*

How did O=C(Nc1c2c(nn1-c1cccc(Cl)c1)CS(=O)(=O)C2)c1ccc(Cl)c([N+](=O)[O-])c1 do in these assays?
Pf apPOL inh: -7.3; mHTT-CaM PPI inh: 22.0

What do the screens show for `CC(=O)Nc1cc(C(=O)NCc2ccccc2C)c2ccc(C)nc2c1`?
Pf apPOL inh: 5.2; mHTT-CaM PPI inh: 73.2*

How did COc1ccc(OC)c(NC(=O)c2c(NC(=O)CN3CCOCC3)sc3c2CCC3)c1 do in these assays?
Pf apPOL inh: -2.4; mHTT-CaM PPI inh: 7.4

Results for COc1ccccc1CCC(=O)N1CCC(Nc2cccnc2)C1 (stereo not given) ?
Pf apPOL inh: -5.4; mHTT-CaM PPI inh: 2.0

How did COc1cccc2sc(Nc3nc4ccc(S(C)(=O)=O)cc4s3)nc12 do in these assays?
Pf apPOL inh: -251.5; mHTT-CaM PPI inh: -36.4

What do the screens show for `Cc1ccc(C)c(C2=NN(C(=O)CN3CCOCC3)C(c3ccccc3C)C2)c1` (stereo not given)?
Pf apPOL inh: -3.9; mHTT-CaM PPI inh: 85.0*

What do the screens show for `COc1ccc(OC)c(Nc2nc(Cl)nc(Nc3cc(OC)ccc3OC)n2)c1`?
Pf apPOL inh: -2.4; mHTT-CaM PPI inh: 53.0*
